Tests used:
Assay in all cases: PBM binding z-score (relative to random genomic background probes); higher = stronger binding; sequences stand for … in GC…GCGATTGACAGCGTAGAATGAAGG
[1] = test system: RARb homodimer (NR concentration 270 nM)
Outline: (§1)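 Ligand-free nuclear receptor dimers were applied to custom Agilent 4×180K protein-binding microarrays whose double-stranded probes carried direct-repeat seeds, single-nucleotide variants, half-site ablations and random human genomic background sequences in 34-nt variable regions. Incubation lasted 1 h. Binding z-scores were computed against the random background probes from regression-normalized fluorescence.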

[2] = test system: RARg:RXRa (NR concentration 270 nM, RXRa partner concentration 90 nM)
Outline: as §1

[3] = test system: RARg homodimer (NR concentration 270 nM)
Outline: as §1

[4] = test system: RXRa DBDmut IVT, anti-RXR (DBD mutation: RXRa K156A/R161A, NR concentration 90 nM)
Outline: as §1

[5] = test system: RXRa homodimer (NR concentration 180 nM)
Outline: as §1

[6] = test system: THRa:RXRa (NR concentration 90 nM, RXRa partner concentration 90 nM)
Outline: as §1

[7] = test system: THRa homodimer (NR concentration 90 nM)
Outline: as §1

[8] = test system: VDR homodimer (NR concentration 270 nM)
Outline: as §1

Sequence	PBM binding z-score [1]	PBM binding z-score [2]	PBM binding z-score [3]	PBM binding z-score [4]	PBM binding z-score [5]	PBM binding z-score [6]	PBM binding z-score [7]	PBM binding z-score [8]
TCTAGCAGGCCAGAGGGTCCCTCAAGAGGTACGG	-0.677	-0.337	-0.396	-0.214	-0.191	-0.666	-1.29	-0.908
TCAAATAGGTAAAAGGTGAAAGTCGGTGTGGTAA	2.05	1.86	1.07	2.15	3.26	1.77	0.3	0.497
ACAGACAGGTGATGAAGGTAGCTCAGGCTATCAT	-0.243	-0.0777	0.295	-0.263	0.147	0.294	-0.392	-0.696
GCTAGTTGGTCAGTAAAAGGTCACACGCCGGTCG	5.37	5.72	5.2	0.626	5.46	3.72	1.66	1.85
TCAGACAGGTGAAGCTAACTCAGGTACGCAGTCG	0.0204	0.241	0.351	0.962	0.617	0.525	-0.351	-0.124
CCTAGTTGGTCAGGATGTCACACACCGGATATGA	1.17	0.74	1.1	0.164	0.209	0.0669	0.525	0.443
CCGAGTAGGTTATGGGGCATTAAGGCAACGGTGA	1.08	0.561	0.543	-0.314	0.65	0.981	0.598	0.0646
GCAGACAGATGAAACGCAGGTAACTCAGGGTGGC	-0.914	-0.366	-0.316	-0.516	-0.162	0.473	-1.03	-0.594
ATATGTAGGTTACATCCGGTTCATTCAGGCTATG	1	1.42	1.13	1.95	1.54	2.03	0.768	4.45
ACAGACAGGTGAGTGAAGGCAACTCAGCTGGACG	-0.0202	0.0165	0.418	-0.43	0.192	0.383	-0.689	-0.742
ATATGTAGGTTAAGGGTCATTCAGGTTGGTTCGC	4.16	4.91	3.76	2.37	6.65	3.68	2.05	4.42
CCGAGTAGGTTATGGGGCATACAGGCAACGGTGA	0.844	0.575	0.725	-0.471	0.691	0.28	-0.0646	0.0894
CCGTCTGGGGCAGAAAGGTTACCATACCATCCGG	2.03	1.36	0.979	-0.795	1.37	0.782	-0.335	-0.377
CGTCAAAGTTCAAGGTGACGTAACAGAAAGCAGC	4.19	5.57	6.39	4.67	4.63	3.25	1.36	3.17
TCGGGTAGGTTACCAATGGGGCATTCAGCTTTCT	1.04	1.63	0.754	0.101	0.683	0.482	0.377	0.0681
AGAATGAGGTTATACGTAGACCAGGGAAGAAAGT	0.866	1.63	1.19	1.61	2.16	1.98	0.296	0.999
GCATATAGGTAATACAAGGTAAAAGTCCGATTGT	-0.415	0.25	0.58	0.137	0.294	3.49	0.0793	-0.0351
ATCTCTAGGTCACAAGTTCAGTGAAAGAGAGGAC	4.24	5.58	6.02	2.17	4.04	3.4	2.36	3.53
CCGACTGGGGCAGATAGGTTACCATACCATCCGG	0.817	0.424	0.518	-0.658	0.262	-0.181	-0.391	-0.573
ACAGACAGGTGAGTGAAGGAAACTCAGCTGGACG	-0.566	-0.0497	0.189	-0.324	0.249	-0.366	-0.967	-0.21
CCTACTGGGCCATCACGTCATTGATATCAACGTT	0.0558	0.0905	0.383	-0.0697	-0.108	-0.192	0.107	-0.136
ATATGGAGGTTATCGGGTCATTCAGTTTGCGCAT	3.56	4.27	3.28	2.19	4.9	3.71	3	4.69
TCATATAGGTAAACAGTTGAAAGTCCGTAAGTTA	0.802	0.44	0.23	1.9	0.856	0.535	0.428	0.845
GCTGCTAGGTCAACTGATGGTCCGCTAAAGCTCG	3.41	4.2	5.3	1.53	2.8	2.73	1.26	0.106
ACAGACAGGTGAATGAAGGTAACTCAGCTGGACG	0.0507	0.439	0.784	-0.296	0.534	2.08	-0.448	-0.781
TCTCGGCGGACACGAAAGGTCAGAGCTCGACATC	4.12	4.12	4.06	0.462	3.66	2.55	0.2	0.543
CAAACTAGATCACCGGAAGGTCAAAGTCCGCATG	4.03	4.08	2.88	0.674	3.47	2.76	1.06	2.12
GCTAGTTGGTCAGTAAAAGGGCACACACCGGTCG	2.59	1.6	1.32	-0.382	0.632	0.395	-0.0299	0.271
